Calls of active or inactive are those of the source. How the source made its calls: active means hit-call score of the fitted dose curve at least 0.9, where 1 is the maximum; inactive means score below 0.9.
What was measured:
Conditions in all cases: mRNA level, 48 h; actives raise or lower the signal
[1] = read-out: Paternally Expressed 10 (PEG10), PEG10 (gene 23089); test: LTEA_HepaRG_PEG10: Life Technologies and Expression Analysis (LTEA) Assay for Paternally Expressed 10 (PEG10) using HepaRG (AID 2283520)
How it was run: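 Differentiated HepaRG cells, plated 48 h then switched to serum-free induction medium, were exposed in duplicate for 48 h to eight half-log concentrations topping at 100 uM in 0.5% DMSO. PEG10 mRNA was quantified by TaqMan qRT-PCR, normalised to ACTB, GAPDH and POLR2A.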

[2] = read-out: Protein phosphatase 2A (PPP2R4), PTPA (gene 5524); test: LTEA_HepaRG_PPP2R4: Life Technologies and Expression Analysis (LTEA) Assay for Protein phosphatase 2A (PPP2R4) using HepaRG (AID 2283522)
How it was run: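 Differentiated HepaRG cells in serum-free induction medium were exposed in duplicate for 48 h to eight concentrations, top 100 uM with half-log dilutions, in 0.5% DMSO. PPP2R4 mRNA was quantified by TaqMan qRT-PCR, normalized to ACTB, GAPDH and POLR2A.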

[3] = read-out: Phosphatase and tensin (PTEN), PTEN (gene 5728); test: LTEA_HepaRG_PTEN: Life Technologies and Expression Analysis (LTEA) Assay for Phosphatase and tensin (PTEN) using HepaRG (AID 2283523)
How it was run: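 HepaRG cells, 48 h after plating, exposed in duplicate for 48 h in serum-free induction medium to 8 half-log concentrations up to 100 uM (0.5% DMSO). PTEN mRNA by qRT-PCR, normalized to ACTB, GAPDH, POLR2A; bidirectional fit versus DMSO.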

[4] = read-out: solute carrier (SLC22A1), SLC22A1 (gene 6580); test: LTEA_HepaRG_SLC22A1: Life Technologies and Expression Analysis (LTEA) Assay for solute carrier (SLC22A1) using HepaRG (AID 2283524)
How it was run: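 Differentiated human HepaRG cells in serum-free induction medium, exposed 48 h in duplicate to 8-point half-log series from 100 µM top in 0.5% DMSO. SLC22A1 mRNA by TaqMan qRT-PCR normalized to ACTB, GAPDH, POLR2A; bidirectional fit versus DMSO.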

[5] = read-out: Pyruvate Dehydrogenase Kinase 4 (PDK4), PDK4 (gene 5166); test: LTEA_HepaRG_PDK4: Life Technologies and Expression Analysis (LTEA) Assay for Pyruvate Dehydrogenase Kinase 4 (PDK4) using HepaRG (AID 2283525)
How it was run: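 HepaRG cells plated 48 h, then switched to serum-free induction medium and exposed in duplicate for 48 h to 8 half-log concentrations from 100 uM in 0.5% DMSO. PDK4 mRNA measured by qRT-PCR, normalized to ACTB, GAPDH and POLR2A; bidirectional fit versus DMSO.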

[6] = read-out: NAD(P)H dehydrogenase [quinone] 1 (NQO1), NQO1 (gene 1728); test: LTEA_HepaRG_NQO1: Life Technologies and Expression Analysis (LTEA) Assay for NAD(P)H dehydrogenase [quinone] 1 (NQO1) using HepaRG (AID 2283526)
How it was run: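 Differentiated HepaRG cells, plated 48 h and then switched to serum-free induction medium, were exposed in duplicate for 48 h to 8-point half-log concentrations up to 100 uM in 0.5% DMSO. mRNA measured by qRT-PCR, normalized to ACTB, GAPDH, POLR2A; bidirectional fit versus DMSO.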

[7] = read-out: Nuclear factor erythroid 2-related factor 2 (Homo sapiens) (UniProt Q16236); test: LTEA_HepaRG_NFE2L2: Life Technologies and Expression Analysis (LTEA) Assay for Nuclear factor erythroid 2-related factor 2 (NFE2L2) Transcription Factor using HepaRG (AID 2283527);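 on outcome: TaqMan qRT-PCR transcript level normalised to ACTB GAPDH and POLR2A housekeeping genes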
How it was run: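 Differentiated human HepaRG cells, serum-free induction medium, exposed 48 h in duplicate to eight half-log concentrations up to 100 uM in 0.5% DMSO. NFE2L2 mRNA by Fluidigm TaqMan qRT-PCR, normalised to ACTB, GAPDH, POLR2A; bidirectional change versus DMSO.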

[8] = read-out: succinate dehydrogenase complex iron sulfur subunit B (SDHB), SDHB (gene 6390); test: LTEA_HepaRG_SDHB: Life Technologies and Expression Analysis (LTEA) Assay for succinate dehydrogenase complex iron sulfur subunit B (SDHB) using HepaRG (AID 2283528)
How it was run: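 A human HepaRG culture in serum-free induction medium received test chemicals for 48 h over an eight-point range capped at 100 uM. SDHB expression change was quantified by qRT-PCR.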

[9] = read-out: Signal transducer and activator of transcription 3 (Homo sapiens) (UniProt P40763); test: LTEA_HepaRG_STAT3: Life Technologies and Expression Analysis (LTEA) Assay for Signal transducer and activator of transcription (STAT3) using HepaRG (AID 2283529)
How it was run: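 Differentiated HepaRG cells, serum-free induction medium, dosed 48 h in duplicate, 8 half-log concentrations from 100 uM in 0.5% DMSO. STAT3 mRNA by qRT-PCR, normalised to ACTB, GAPDH, POLR2A; bidirectional fit versus DMSO.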

[10] = read-out: Nuclear factor NF-kappa-B p105 subunit (Homo sapiens) (UniProt P19838); test: LTEA_HepaRG_NFKB1: Life Technologies and Expression Analysis (LTEA) Assay for Nuclear Factor Kappa B Subunit 1 (NFKB1) using HepaRG (AID 2283521);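 further: TaqMan qRT-PCR transcript normalised to ACTB GAPDH and POLR2A housekeeping genes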
How it was run: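 Human HepaRG cells receive eight half-log concentrations, highest 100 uM, for 48 h. NFKB1 expression is then quantified by qRT-PCR and analysed for up- or down-regulation relative to 0.5% DMSO vehicle.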

Sequence of Nuclear factor erythroid 2-related factor 2 (Homo sapiens) (Q16236 whole entry, looked up): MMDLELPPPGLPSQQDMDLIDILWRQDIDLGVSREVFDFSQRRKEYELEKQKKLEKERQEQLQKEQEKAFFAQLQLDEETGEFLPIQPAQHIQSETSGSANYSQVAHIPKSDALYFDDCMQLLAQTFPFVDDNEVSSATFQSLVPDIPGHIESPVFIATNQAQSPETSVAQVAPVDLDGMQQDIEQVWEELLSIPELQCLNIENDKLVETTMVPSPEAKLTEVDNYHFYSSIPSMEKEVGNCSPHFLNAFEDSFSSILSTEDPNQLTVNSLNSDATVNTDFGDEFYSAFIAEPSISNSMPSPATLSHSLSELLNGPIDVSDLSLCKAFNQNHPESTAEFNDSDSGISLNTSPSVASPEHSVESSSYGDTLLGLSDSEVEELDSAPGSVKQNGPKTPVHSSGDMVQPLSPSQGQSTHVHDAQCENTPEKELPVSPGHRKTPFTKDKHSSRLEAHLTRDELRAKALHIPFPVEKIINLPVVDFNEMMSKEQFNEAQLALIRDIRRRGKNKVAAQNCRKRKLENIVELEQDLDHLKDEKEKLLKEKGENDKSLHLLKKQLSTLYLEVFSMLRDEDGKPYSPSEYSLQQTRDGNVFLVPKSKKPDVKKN
Sequence of Signal transducer and activator of transcription 3 (Homo sapiens) (P40763 whole entry, looked up): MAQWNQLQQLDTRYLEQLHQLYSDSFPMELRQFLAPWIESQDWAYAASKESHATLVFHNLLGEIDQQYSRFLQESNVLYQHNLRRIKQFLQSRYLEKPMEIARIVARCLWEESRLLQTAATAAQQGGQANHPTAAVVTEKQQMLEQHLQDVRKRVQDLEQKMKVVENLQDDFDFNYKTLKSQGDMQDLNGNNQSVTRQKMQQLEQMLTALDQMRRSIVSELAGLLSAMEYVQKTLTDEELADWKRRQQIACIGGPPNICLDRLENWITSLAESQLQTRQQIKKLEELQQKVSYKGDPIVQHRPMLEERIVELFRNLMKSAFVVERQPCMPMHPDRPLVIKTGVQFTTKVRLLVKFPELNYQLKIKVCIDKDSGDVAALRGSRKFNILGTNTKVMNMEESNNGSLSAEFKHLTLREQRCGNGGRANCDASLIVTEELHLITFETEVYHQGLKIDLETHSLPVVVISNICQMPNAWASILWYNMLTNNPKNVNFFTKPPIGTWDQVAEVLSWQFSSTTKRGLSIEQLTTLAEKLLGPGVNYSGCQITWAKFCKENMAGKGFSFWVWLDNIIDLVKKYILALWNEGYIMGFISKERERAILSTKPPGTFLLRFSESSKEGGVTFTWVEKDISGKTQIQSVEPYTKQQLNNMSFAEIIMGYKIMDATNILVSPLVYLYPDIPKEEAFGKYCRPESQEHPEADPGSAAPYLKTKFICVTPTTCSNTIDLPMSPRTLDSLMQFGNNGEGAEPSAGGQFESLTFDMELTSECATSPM
Sequence of Nuclear factor NF-kappa-B p105 subunit (Homo sapiens) (P19838 whole entry, looked up): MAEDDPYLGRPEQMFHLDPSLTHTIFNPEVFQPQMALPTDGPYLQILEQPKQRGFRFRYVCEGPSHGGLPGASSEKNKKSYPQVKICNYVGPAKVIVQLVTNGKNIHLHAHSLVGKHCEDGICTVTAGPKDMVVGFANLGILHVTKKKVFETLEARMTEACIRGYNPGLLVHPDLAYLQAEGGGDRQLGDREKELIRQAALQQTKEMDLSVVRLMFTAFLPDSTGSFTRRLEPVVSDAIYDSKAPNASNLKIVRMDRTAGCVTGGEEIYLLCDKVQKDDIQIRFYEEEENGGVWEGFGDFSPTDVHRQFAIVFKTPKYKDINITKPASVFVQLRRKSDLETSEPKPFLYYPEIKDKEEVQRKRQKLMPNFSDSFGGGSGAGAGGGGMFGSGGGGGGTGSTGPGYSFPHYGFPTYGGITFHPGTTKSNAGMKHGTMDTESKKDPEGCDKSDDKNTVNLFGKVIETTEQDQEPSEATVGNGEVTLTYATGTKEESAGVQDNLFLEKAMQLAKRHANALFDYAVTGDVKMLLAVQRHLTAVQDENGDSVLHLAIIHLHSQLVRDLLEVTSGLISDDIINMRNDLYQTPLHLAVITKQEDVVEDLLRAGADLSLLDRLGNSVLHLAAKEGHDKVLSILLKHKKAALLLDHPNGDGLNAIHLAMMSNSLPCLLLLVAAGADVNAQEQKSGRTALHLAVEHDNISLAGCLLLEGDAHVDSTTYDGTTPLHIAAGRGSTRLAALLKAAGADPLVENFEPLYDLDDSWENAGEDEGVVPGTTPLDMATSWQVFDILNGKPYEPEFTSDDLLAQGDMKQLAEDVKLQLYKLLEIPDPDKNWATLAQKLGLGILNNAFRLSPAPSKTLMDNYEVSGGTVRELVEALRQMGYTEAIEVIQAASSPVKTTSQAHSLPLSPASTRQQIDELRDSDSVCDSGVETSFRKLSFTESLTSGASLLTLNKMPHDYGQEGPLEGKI

| Compound | outcome [1] | outcome [2] | outcome [3] | AC50 [4] | AC50 [5] | outcome [6] | outcome [7] | outcome [8] | AC50 [9] | outcome [4] | outcome [9] | outcome [10] | outcome [5] | AC50 [1] | AC50 [3] | AC50 [6] | AC50 [7] |
| --- | --- | --- | --- | --- | --- | --- | --- | --- | --- | --- | --- | --- | --- | --- | --- | --- | --- |
| CSC(=O)c1c(C(F)F)nc(C(F)(F)F)c(C(=O)SC)c1CC(C)C | inactive | inactive | inactive | 90 µM (active) | 33.8 µM (active) | inactive | inactive | inactive | 49.8 µM (active) |  |  |  |  |  |  |  |  |
| CN/C(=N\[N+](=O)[O-])NCc1cnc(Cl)s1 | inactive | inactive | inactive |  | 36.6 µM (active) | inactive | inactive | inactive |  | inactive | inactive |  |  |  |  |  |  |
| N#CN=C1SCCN1Cc1ccc(Cl)nc1 | inactive | inactive | inactive |  |  | inactive | inactive | inactive |  | inactive | inactive | inactive | inactive |  |  |  |  |
| Cn1c(-c2ccccc2)cc(-c2ccccc2)[n+]1C |  | inactive |  | 34.5 µM (active) |  | inactive | inactive | inactive | 22.5 µM (active) |  |  |  | inactive | 10.7 µM (active) | 88.3 µM (active) |  |  |
| CCCN(CC)CC1COC2(CCC(C(C)(C)C)CC2)O1 (stereo unspecified) | inactive | inactive | inactive |  |  | inactive | inactive | inactive |  | inactive | inactive | inactive | inactive |  |  |  |  |
| Cc1ccc(N=CN(C)C=Nc2ccc(C)cc2C)c(C)c1 | inactive | inactive | inactive |  |  | inactive | inactive | inactive |  | inactive | inactive |  | inactive |  |  |  |  |
| CC1(C)CCC(=Cc2ccc(Cl)cc2)C1(O)Cn1cncn1 (stereo unspecified) | inactive | inactive | inactive |  |  | inactive | inactive | inactive |  | inactive | inactive |  | inactive |  |  |  |  |
| CCCCC(C#N)(Cn1cncn1)c1ccc(Cl)cc1 (stereo unspecified) | inactive | inactive | inactive |  |  | inactive | inactive | inactive |  | inactive | inactive |  | inactive |  |  |  |  |
| COc1ccc(-c2ccccc2)cc1NNC(=O)OC(C)C | inactive | inactive | inactive |  |  | inactive | inactive | inactive |  | inactive | inactive | inactive | inactive |  |  |  |  |
| Clc1nc(Cl)nc(Nc2ccccc2Cl)n1 | inactive | inactive | inactive |  |  | inactive | inactive | inactive |  | inactive | inactive | inactive | inactive |  |  |  |  |
| CS(=O)(=O)c1cc(C(F)(F)F)ccc1C(=O)c1cnoc1C1CC1 | inactive | inactive | inactive |  |  | inactive | inactive | inactive |  | inactive | inactive | inactive | inactive |  |  |  |  |
| CCCCC(O)(Cn1cncn1)c1ccc(Cl)cc1Cl (stereo unspecified) |  | inactive | inactive | 73.6 µM (active) | 78.8 µM (active) |  |  | inactive | 85.9 µM (active) |  |  | inactive |  | 50 µM (active) |  | 50 µM (active) | 50 µM (active) |
| CC1(C)C(C(=O)OC(C#N)c2cccc(Oc3ccccc3)c2)C1(C)C (stereo unspecified) | inactive | inactive | inactive |  |  | inactive | inactive | inactive |  | inactive | inactive | inactive | inactive |  |  |  |  |
| COP(=S)(OC)Oc1ccc([N+](=O)[O-])c(C)c1 | inactive | inactive | inactive |  |  | inactive | inactive | inactive |  | inactive | inactive |  | inactive |  |  |  |  |
| C=CCOC(=O)C(C)(C)OC(=O)c1cc(-n2c(=O)cc(C(F)(F)F)n(C)c2=O)ccc1Cl | inactive | inactive | inactive |  |  | inactive | inactive | inactive |  | inactive | inactive |  | inactive |  |  |  |  |
| N#Cc1c(Cl)cccc1Cl | inactive | inactive | inactive |  |  | inactive | inactive | inactive |  | inactive | inactive | inactive | inactive |  |  |  |  |
| CC(C)N1C(=O)c2ccccc2NS1(=O)=O | inactive | inactive | inactive |  |  | inactive | inactive | inactive |  | inactive | inactive | inactive | inactive |  |  |  |  |
| Cc1cnc(C2=NC(C)(C(C)C)C(=O)N2)c(C(=O)O)c1 (stereo unspecified) | inactive | inactive | inactive |  |  | inactive | inactive | inactive |  | inactive | inactive |  | inactive |  |  |  |  |
